Most compounds without a hit are left out; they make up all but 12% or so of the library.
Cycloheximide cs = Cycloheximide Counterscreen for Small Molecule Inhibitors of Shiga Toxin. 300,000 compounds, 12% hits. cell reporter, cycloheximide protein synthesis inhibition counterscreen. AID 2314, 2010. max response, %; in the data active = max response mostly above about 13%, no sharp cut-off; inactive = mostly below about 14%; note: read at 38.3 µM for the half of the compounds with a filed dose; 0% is about no effect
LASV entry inh = qHTS for Inhibitors of binding or entry into cells for Lassa Virus; Lassa virus pseudotype entry inhibition, cell reporter; Potency, µM (top dose mostly 37.9 µM), inactives show at the top dose activity change, negative = inhibition, most hits filed as inhibitors; 300,000 compounds, 1.2% hits; AID 540256, 2011; calls by dose curve; tested in HEK293 cells; note: potency is the fitted concentration of half-maximal effect; % is set by controls: 0 for no effect and ±100 for the full control effect; nearly all actives have a fitted effect of over 50% in size
Shiga inhibitor = A qHTS for Small Molecule Inhibitors of Shiga Toxin | 290,000 compounds, 9.2% hits | Vero cells, Shiga toxin protein synthesis inhibition reporter | inhibition, % at 38.7 µM; in the data active = inhibition mostly above about 28%, no sharp cut-off; inactive = mostly below about 43%; note: 0% is about no effect
MARV entry inh = qHTS for inhibitors of binding or entry into cells for Marburg Virus | 300,000 compounds, 1.8% hits | AID 540276, 2011 | Marburg virus pseudotyped entry inhibition, cell reporter | Potency, µM (highest dose often 37.8 µM), without a hit: at the top dose activity change, negative = inhibition, most hits filed as inhibitors; calls by dose curve; tested in HEK293 cells; note: potency is the fitted concentration of half-maximal effect; % is set by controls: 0 for no effect and ±100 for the full control effect
Starred values were filed as active, the others as inactive; [ ] = another dose, or the depositor's remark.

How did CS(=O)(=O)N(CC(=O)Nc1ccccc1C(=O)NCc1ccco1)c1ccccc1F do in these assays?
Cycloheximide cs: 12; LASV entry inh: 14%; Shiga inhibitor: 3; MARV entry inh: 1%[46.1 µM]

What do the screens show for `Cc1c(NC(=S)N/C(=N/S(=O)(=O)c2ccccc2)c2ccccc2)c(=O)n(-c2ccccc2)n1C`?
Cycloheximide cs: -2; Shiga inhibitor: 9

How did O=c1c(Cc2ccc(F)cc2)c(O)ccn1Cc1cccc(Cl)c1 do in these assays?
Cycloheximide cs: -1; LASV entry inh: inconclusive; Shiga inhibitor: -6; MARV entry inh: 2%[46.1 µM]

How did CC(C)C(=O)Nc1cccc(-c2cn3ccccc3n2)c1 do in these assays?
Cycloheximide cs: 14*; LASV entry inh: 1%; Shiga inhibitor: 17; MARV entry inh: 26%

What do the screens show for `COc1cccc2c1OCC(CN1CCN(CCC(C)C)C(CCO)C1)=C2` (stereo not given)?
Cycloheximide cs: -3; LASV entry inh: 11%; Shiga inhibitor: 1; MARV entry inh: 4%[46.1 µM]

What do the screens show for `Clc1ccc(-n2nnc(-c3nccs3)n2)cc1Cl`?
Cycloheximide cs: 29*; Shiga inhibitor: 74*

Results for CCOC(=O)CCCCN(Cc1ccccc1F)S(=O)(=O)c1ccc(F)c(C(=O)Nc2cc(Cl)cc(Cl)c2)c1 ?
LASV entry inh: -8%[46.1 µM]

How did Cn1c(NC(=O)c2cccc(Cn3cc(Cl)cn3)c2)nc2ccccc21 do in these assays?
Cycloheximide cs: 69*; LASV entry inh: inconclusive; Shiga inhibitor: 195*; MARV entry inh: -7%

How did CC1=NN(C(=O)COc2ccccc2)C(O)(c2ccccc2)C1 (stereo not given) do in these assays?
Cycloheximide cs: -2; LASV entry inh: 6%; Shiga inhibitor: -10; MARV entry inh: inconclusive

Results for O=C(NC12CC3CC(CC(C3)C1)C2)c1ccc([N+](=O)[O-])o1 ?
Cycloheximide cs: 11*; Shiga inhibitor: 15

Results for O=C1c2ccccc2C(Nc2ccccc2)N1Cc1ccc2c(c1)OCO2 (stereo not given) ?
Cycloheximide cs: 8; LASV entry inh: 6%[46.1 µM]; Shiga inhibitor: -9; MARV entry inh: inconclusive

What do the screens show for `CCOc1cc(/C=N/N=C(N)N)ccc1OCc1ccc(Cl)cc1`?
Cycloheximide cs: -12; LASV entry inh: inconclusive; Shiga inhibitor: -23; MARV entry inh: inconclusive

Results for CC(C)CC(NC(=O)OC(C)(C)C)c1cn([C@@H](Cc2ccc(O)cc2)C(=O)N2CCN(C(=O)OC(C)(C)C)CC2)nn1 (stereo not given in full) ?
Cycloheximide cs: -2; Shiga inhibitor: -9

How did CC(=O)c1cccc(NC(=O)COC(=O)c2n[nH]c3ccccc23)c1 do in these assays?
Cycloheximide cs: 19*; LASV entry inh: 9%; Shiga inhibitor: 102*; MARV entry inh: 9%

How did COc1ccc(C2C(C(=O)N3CCOCC3)CCC(=O)N2c2cc(OC)c(OC)c(OC)c2)cc1 (stereo not given) do in these assays?
Cycloheximide cs: -2; LASV entry inh: 1%; Shiga inhibitor: -2; MARV entry inh: inconclusive

How did CCc1ccc(NC(=O)C2C3/C=C\CCCCC32)cc1 (stereo not given) do in these assays?
Cycloheximide cs: 37*; LASV entry inh: -6%; Shiga inhibitor: active; MARV entry inh: inconclusive

Results for CC(C)[C@H](NC(=O)[C@@H]1Cc2ccccc2CN1)C(=O)Nc1ccc2c(c1)OCO2 ?
Cycloheximide cs: 23*; Shiga inhibitor: 37

Results for O=C(/C=C/c1ccco1)Oc1ccc(C(=S)N2CCOCC2)cc1 ?
Cycloheximide cs: 35*; LASV entry inh: -5%; Shiga inhibitor: 41; MARV entry inh: -6%[46.1 µM]

Results for CCCc1ccc(C(=O)NC(=O)c2ccccc2O)cc1 ?
Cycloheximide cs: 23*; LASV entry inh: 10µM*; Shiga inhibitor: 19; MARV entry inh: 8.9µM*

What do the screens show for `O=C(NCc1cccs1)c1ccc2c(c1)sc1nc(-c3ccccc3)cn12`?
LASV entry inh: 10%[46.1 µM]

Results for O=C(Nc1nc(-c2ccc(F)c(F)c2)cs1)Nc1ccc(F)cc1F ?
Cycloheximide cs: 9; Shiga inhibitor: -2

What do the screens show for `Cc1ccc(-n2c(C)cc(C(=S)N3CCOCC3)c2C)cc1C`?
Cycloheximide cs: -1; LASV entry inh: inconclusive; Shiga inhibitor: 15; MARV entry inh: inconclusive

What do the screens show for `C=CCOc1ccc(/C=N/NC(=O)c2c(C)nc3ccc(Cl)cn23)cc1`?
Cycloheximide cs: -1; LASV entry inh: -27%[46.1 µM]; Shiga inhibitor: -3; MARV entry inh: 3%[46.1 µM]

How did COCCCN=C1NN=C(c2cc(C)n(-c3ccccc3F)c2C)CS1 do in these assays?
Cycloheximide cs: 19; LASV entry inh: 15µM*; Shiga inhibitor: 50; MARV entry inh: 2.1µM*

How did COc1ccc(C(=O)Cc2cc3cccc(OC)c3oc2=O)cc1 do in these assays?
Cycloheximide cs: -3; Shiga inhibitor: 5

What do the screens show for `Cc1ccc(OCc2cc(C(=O)N(C)CCc3nc4ccccc4[nH]3)no2)cc1C`?
Cycloheximide cs: 27*; Shiga inhibitor: 22

Results for CCCCn1c(N)c(N(CC)C(=O)c2cc(S(=O)(=O)N3CCCCCC3)ccc2OC)c(=O)[nH]c1=O ?
LASV entry inh: 18%; MARV entry inh: 25%

Results for COc1nc(=O)n(C2CCCO2)cc1C (stereo not given) ?
LASV entry inh: 25%; MARV entry inh: 16%

Results for Cc1cccc(N2CCN(C3=NC(=O)C(=C4CCCCC4)S3)CC2)c1 ?
Cycloheximide cs: 2; LASV entry inh: 6%; Shiga inhibitor: 40; MARV entry inh: -39%

How did CC(C)C(=O)Nc1cccc(C(=O)Nc2nnc(C(C)C)s2)c1 do in these assays?
Cycloheximide cs: 42*; LASV entry inh: -15%; Shiga inhibitor: 92*; MARV entry inh: inconclusive

What do the screens show for `CCC(=O)Nc1cccc(NC(=S)NC(=O)c2ccccc2Cl)c1`?
Cycloheximide cs: 25*; LASV entry inh: 12%; Shiga inhibitor: 37; MARV entry inh: inconclusive

How did COc1cccc(/C=N/NC(=O)c2[nH]c(C)c(C(=O)N/N=C/c3cccc(OC)c3)c2C)c1 do in these assays?
Cycloheximide cs: 14; LASV entry inh: -4%; Shiga inhibitor: 73*; MARV entry inh: inconclusive

How did CCc1cc(C(=O)Cc2nc3ccccc3[nH]2)c(O)cc1O do in these assays?
Cycloheximide cs: 40*; LASV entry inh: -14%; Shiga inhibitor: 143*; MARV entry inh: 11%

What do the screens show for `O=C(NNS(=O)(=O)c1ccccc1F)c1ccccc1-n1cccc1`?
Cycloheximide cs: 9; Shiga inhibitor: 13

Results for CCCCc1ccc(NC(=O)CN(C)CC(=O)Nc2ccccc2Cl)cc1 ?
Cycloheximide cs: -1; LASV entry inh: -20%[46.1 µM]; Shiga inhibitor: -6; MARV entry inh: inconclusive

How did OCCC1CN(Cc2ccccc2OC2CCCC2)CCN1Cc1ccsc1 (stereo not given) do in these assays?
Cycloheximide cs: -1; LASV entry inh: -13%; Shiga inhibitor: -21; MARV entry inh: inconclusive

Results for CCOC(=O)C(NC(=O)c1cccc(Cl)c1)(OCc1ccccc1)C(F)(F)F (stereo not given) ?
Cycloheximide cs: 20*; LASV entry inh: inconclusive; Shiga inhibitor: active; MARV entry inh: inconclusive

What do the screens show for `COc1ccc(C)c2sc(=NC(=O)c3ccc(C(C)=O)cc3)n(C)c12`?
Cycloheximide cs: 38*; Shiga inhibitor: 67*
